Screening data from PubChem BioAssay.
FLuc counter = counter-screen for miR-21 project: firefly luciferase inhibitors or activators. Potency, µM (highest dose often 57.5 µM), usual class: inhibitors. purified FLuc, Km substrates, luminescence inhibition. P08659. 6.9% of 360,000 active. AID 588342; also: nearly all actives have a fitted effect of over 55% in size
Target sequence (P08659 whole entry, looked up): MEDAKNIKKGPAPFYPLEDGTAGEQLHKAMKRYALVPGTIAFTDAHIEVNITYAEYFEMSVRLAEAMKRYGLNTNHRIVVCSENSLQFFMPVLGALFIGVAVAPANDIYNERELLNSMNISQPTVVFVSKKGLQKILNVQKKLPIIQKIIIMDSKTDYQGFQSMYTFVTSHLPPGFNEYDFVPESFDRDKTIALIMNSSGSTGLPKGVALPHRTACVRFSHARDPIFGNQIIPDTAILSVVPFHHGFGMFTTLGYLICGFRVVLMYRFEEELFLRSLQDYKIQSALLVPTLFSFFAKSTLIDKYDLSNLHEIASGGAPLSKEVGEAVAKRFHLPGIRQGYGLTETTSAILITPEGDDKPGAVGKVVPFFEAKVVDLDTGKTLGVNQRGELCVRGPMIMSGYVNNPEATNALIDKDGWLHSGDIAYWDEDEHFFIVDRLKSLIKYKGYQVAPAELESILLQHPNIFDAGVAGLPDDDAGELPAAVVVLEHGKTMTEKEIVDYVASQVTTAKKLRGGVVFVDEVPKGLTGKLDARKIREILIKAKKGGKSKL
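Purified P. pyralis luciferase, 10 nM final, with Km-level 10 uM D-luciferin and 10 uM ATP in 50 mM Tris acetate pH 7.5, 10 mM Mg acetate, 0.01% Tween-20, 0.05% BSA; 6-point qHTS titration about 60 µM downward; luminescence read.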
NPC1 promoter act = activators of NPC1 promoter. Huh7 NPC1 promoter luciferase reporter, 24 h. Potency, µM (top dose mostly 9.22 µM), usual class: activators. 2.4% of 320,000 active. AID 485313; also: nearly all actives have a fitted effect of over 60% in size
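Cells: Huh7 expressing luciferase under the NPC1 promoter, 1500/well. Seeded 2 h, compound added, incubated 24 h at 37 °C. Luciferase reagent, 10 min ambient, then luminescence.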
SMN2 splice enh = increases expression of the SMN2 splice variant; HEK293 SMN2-luciferase splicing reporter, luminescence, 30-36 h; Potency, µM (series often up to 46.1 µM), hits mostly activators; 2.8% of 210,000 active; also: nearly all actives have a fitted effect of over 55% in size
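HEK293 cells carry an SMN2 minigene-luciferase reporter in which exon 7 inclusion puts luciferase in frame. Cells were seeded at 2000 cells/well, attached for 10-12 hours, then exposed to compounds for 30-36 hours at 37C before ONE-Glo luminescence.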
uPA generation = blocks generation of uPA at the cell surface; Potency, µM (series often up to 38.3 µM), hits mostly inhibitors; cell surface uPA generation assay, qHTS; 0.31% of 330,000 active; AID 540303; active = well fitted inhibition curve with a large enough effect; inconclusive = small, poorly fitted or top-dose-only effect; inactive = no such curve, though single readings can be large or run the other way; tested in mouse RAW 264.7 cells; also: nearly all actives have a fitted effect of over 55% in size
ELG1 genotoxic = induces genotoxicity in HEK293T cells with luciferase-tagged ELG1; HEK293T ELG1-luciferase reporter, luminescence, 16 h; Potency, µM (highest dose often 46 µM), actives largely listed as activators; 1.3% of 330,000 active; also: nearly all actives have a fitted effect of over 60% in size
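Cells (2,000/well) expressing the ELG1-luciferase fusion are dosed by pin tool and kept 16 hr at 37 °C, 5% CO2. Signal comes from ONE-Glo luciferase reagent after 30 min at room temperature.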
Rab9 promoter act = activates the Rab9 promoter; Huh7 Rab9 promoter-luciferase reporter, luminescence, 24 h; Potency, µM (doses to about 9.22 µM), usual class: activators; 2.8% of 320,000 active; also: nearly all actives have a fitted effect of over 60% in size
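Promoter activation is measured as luciferase luminescence in Huh7 cells stably transfected with a Rab9 promoter–luciferase construct, following 24 h compound exposure at 37 °C and 10 min reagent incubation at ambient temperature.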
Numbers stand for hits; n = inactive; u = inconclusive; x = no result shown; [ ] = remark or other dose. Most compounds without a hit are left out; they make up all but 7.3% or so of the library. Unless noted, calls follow the shape of the dose curve; as a rule, active = well fitted curve in the direction sought with a large enough effect; inconclusive = small, poorly fitted or top-dose-only effect, or another doubt; inactive = no such curve, though single readings can be large; an effect the other way counts as inactive or inconclusive.

SMILES | FLuc counter | NPC1 promoter act | SMN2 splice enh | uPA generation | ELG1 genotoxic | Rab9 promoter act
COC(=O)CC1=NN(c2nc3ccccc3s2)C(=O)/C1=C/N(C)C | u | n | n | n | n | n
Oc1cccc(-c2nc3ccc4ccccc4c3c3c2CCC3)c1 | 6.01µM | u | u | n | n | u
Cc1ccccc1Nc1nnc(SCC(=O)Nc2ccccc2[N+](=O)[O-])s1 | n | n | n | n | n | n
Cc1ccc(C)c(S(=O)(=O)c2nnn3c2nc(NC(C)C)c2sccc23)c1 | n | x | x | x | x | x
Cc1ccsc1C(=O)Nc1nc2ccccc2[nH]1 | 1.7µM | 0.63µM | x | u | 1.2µM | 0.35µM
O=C(N/N=C/c1ccccn1)c1cc(-c2ccc(Br)cc2)nc2ccccc12 | 5.4µM | n | x | n | u | n
O=C1/C(=C/c2cccs2)Sc2ccccc21 | 1.1µM | n | u | n | u | u
O=C(Nc1cccnc1)c1cc2c(ccc3ccccc32)o1 | 0.95µM | x | 11µM | n | x | x
CCc1ccc(NC(=O)Cn2c(=O)n(CCCC(=O)NCc3ccccc3OC)c(=O)c3ccccc32)cc1 | n | x | n | x | x | x
Nc1cc(-c2ccc(Br)cc2)[nH]n1 | u | n | n | n | n | n
COc1cc2ccccc2cc1C(=O)Nc1cc(C)ccn1 | 12µM | u | x | n | u | 3.2µM
CCOC(=O)c1ccc(NC(=O)CN(Cc2ccc(C)cc2)S(=O)(=O)c2ccc(C)cc2)cc1 | n | x | n | x | x | x
CCOc1ccc(S(=O)(=O)N2CCN(c3ccccc3)CC2)cc1C(N)=O | n | x | n | x | x | x
Cc1ccc(SCC(=O)N2N=CCC2c2ccccc2)cc1 (configuration not stated) | u | n | n | n | n | n
Cn1cccc1/C=N/NC(=O)c1sc2ccccc2c1Cl | 2.69µM | u | n | n | n | u
COc1ccc(-c2nnc(SCC(=O)c3cccs3)o2)cc1 | 2.39µM | 3.55µM | n | n | 10.3µM | 2.24µM
Cn1c(SCC(=O)Nc2ccc3c(c2)OCCO3)nnc1C1CC1 | u | n | x | n | n | n
O=C(CCNC(=O)c1ccc(Cl)cc1)Nc1nc2ccccc2[nH]1 | x | x | x | n | u | x
Cc1ccc(SCC(=O)Nc2ccc(-c3nc4ccccc4[nH]3)cc2)cc1 | n | u | 5.62µM | n | u | u
Cc1cccc(N(C)S(=O)(=O)c2nnc(NC(=O)c3cccs3)s2)c1 | n | x | x | x | x | x
O=c1oc2cc(Cl)ccc2n1CSc1nc2ccccc2s1 | 8.5µM | u | n | n | 15µM | u
COc1ccc(NS(=O)(=O)c2cccc(C(=O)N/N=C/c3ccc4c(c3)OCCO4)c2)cc1 | n | n | n | n | n | n
CCN(CCn1cccn1)C(=O)CCc1nnc(CCCc2ccccc2)o1 | 15.1µM | u | 11.2µM | n | 16.4µM | 2.82µM
Cc1ccccc1CN1C(=O)c2ccccc2Sc2ccc(C(=O)NC(C)c3ccccc3)cc21 (configuration not stated) | n | x | x | x | x | x
COc1ccc(Cl)cc1NS(=O)(=O)c1ccc2[nH]c3c(c2c1)CCCC3 | n | x | x | x | x | x
SMILES | FLuc counter | NPC1 promoter act | SMN2 splice enh | uPA generation | ELG1 genotoxic | Rab9 promoter act
COC(=O)CC(=O)CSc1nc2c(cc1C#N)CCC2 | 13µM | n | 1.3µM | n | n | n
O=C(COc1ccc(Cl)cc1Cl)NC1CCSC1=O (configuration not stated) | 11µM | u | u | n | 16µM | 3.5µM
O=C(NCC1CCCO1)C1CCCN(S(=O)(=O)c2ccc(Cl)cc2)C1 (configuration not stated) | n | n | x | n | n | n
O=C(CCCCCN1C(=O)c2cccc3cccc(c23)C1=O)NC1CCS(=O)(=O)C1 (configuration not stated) | 15.1µM | n | x | n | n | n
Cn1c(Cl)c(C(=O)Nc2ccc(Cl)cc2)c2ccccc21 | 6µM | u | n | n | n | n
O=C(COC(=O)c1ccccc1Nc1ccccc1)c1ccccc1 | 13.5µM | n | n | n | n | n
CC(C)NC(=O)c1cc2c(s1)CCCC2 | u | n | n | n | n | n
Cc1[nH]c2ccccc2c1/C=C(\C#N)C(=O)NC(C)c1ccccc1 (configuration not stated) | n | n | n | x | n | n
O=C(Nc1ccccc1OC(=O)c1ccccc1)c1ccccc1 | x | x | x | 11µM | x | x
O=C(COc1ccccc1)OCc1cc2ccccc2[nH]c1=O | 21µM | n | n | n | n | n
COc1cc(/C=c2\s/c(=C\C(=O)C(C)(C)C)[nH]c2=O)cc(OC)c1OC | n | n | n | n | n | n
CC(C)c1nnc(NC(=O)CSc2nnc(NC(=O)c3c(F)cccc3F)s2)s1 | 8.5µM | n | n | n | n | n
COc1cccc(C(=O)Nc2ccc(NC(C)=O)cc2)c1 | u | n | n | x | u | n
NCCc1nnc(SCC(=O)Nc2cccc(Cl)c2)o1 | n | n | x | n | n | n
CCOc1ccc(/C=C2\CCC(C3CCCC3)C2=O)cc1 (configuration not stated) | 0.54µM | 3.5µM | x | n | u | 4µM
O=C(NC(=S)Nc1ccc2c(c1)OCCO2)c1ccccc1 | 1.2µM | 0.631µM | 7.08µM | x | u | 0.891µM
